PubChem BioAssay
“And” between values parts separate entries of the source, which are not always exact repeats. Equal values may be shown once. Records with an inconclusive call do not appear. The source made the active and inactive calls.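 The calls were made as follows, unless noted: active = compounds whose cell count with miR-34 switched on is under 0.7 times the count with it off; inactive = the rest.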

Legend:
[1] = viability loss in pontine glioma line – cell-based, SU-DIPG-XXV, MIPE5.0, CellTiter-Glo, qHTS, dose response (AID 1347065; cut-off not given, nearly all actives have AC50 up to about 26 µM;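 also: cells exposed to compound for 48 hours before ATP readout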); conditions: CellTiter-Glo ATP luminescence
[2] = growth inhibition of DIPG cells – cell-based, MIPE4.0 library, CellTiter-Glo luminescence, qHTS (AID 1347066; cut-off not given, nearly all actives have AC50 up to about 30 µM;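 also: cells exposed to compound for 48 hours before readout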); conditions: SU-DIPG-VI viability, CellTiter-Glo ATP luminescence
[3] = JHH-DIPG-1 glioma cell viability, MIPE5.0 library, CellTiter-Glo luminescence, qHTS (AID 1347067; cut-off not given, nearly all actives have AC50 up to about 26 µM;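 also: cells exposed to compound for 48 hours before readout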); conditions: JHH-DIPG-1 glioma viability, CellTiter-Glo ATP luminescence
[4] = growth inhibition of DIPG cells – cell-based, MIPE5.0 library, qHTS (AID 1347068; cut-off not given, nearly all actives have IC50 up to about 30 µM;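 as to IC50: cells exposed to compound for 48 hours before viability readout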); conditions: SU-DIPG-XXV viability
[5] = viability loss with induced miR-34 in A549 – imaging, A549 dox-inducible miR-34, nuclei and caspase counts, primary screen (AID 1347080); conditions: A549 miR-34 inducible, Hoechst nuclei count, 48 h
[6] = MELAS cybrid and Rieske KO viability enhancers – cell-based, MELAS cybrids, Rieske KO mouse fibroblasts, CellTiter-Glo, primary screen (AID 1508586;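 active = mean z-score across replicates of 1.96 or higher in either the MELAS or the Rieske mutant cell line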;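 also: z relative to plate mean and SD of compound and empty wells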); conditions: low glucose
[7] = molecular target: NAD(+) hydrolase SARM1 (Homo sapiens) (UniProt Q6SZW1); test: blocking NAD cleavage by SARM1 SAM-TIR – cell lysate, NAD-Glo luminescence (AID 1508614;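 active = compound whose remaining NAD level is above about 45 nM, limit read from the data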;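 also: higher remaining NAD means stronger inhibition of SARM1 NADase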); conditions: SAM-TIR HEK293T lysate NADase, at 1 µM, stronger effect = higher value
[8] = molecular target: Mitogen-activated protein kinase 7 (Homo sapiens) (UniProt Q13164); test: Gal4-ERK5 driven luciferase induction – cell-based, HTS, primary screen (AID 1508626;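 active = luciferase signal above three times the same-plate solvent-only control wells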;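 also: luciferase driven by Gal4-ERK5 fusion binding five Gal4 sites before minimal TATA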); conditions: HeLa Gal4-ERK5 transactivation, 18 h, at 5 µM, stronger effect = higher value
[9] = galactose survival enhancers in mitochondrial complex I cybrids – cell-based, galactose medium, ATP luminescence, primary screen (AID 1645843;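 active = z-score of at least 1.8 in each of two replicates, scored against plate mean and spread of sample wells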;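 also: positive z means more ATP and so rescue of galactose-driven cybrid death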); conditions: complex I mutant cybrid cells, 72 h, stronger effect = higher value
[10] = blockers of cellular phospholipid synthesis – cell-based, LOPAC library, screen 4, primary screen (AID 1347384; call rule not given here); conditions: animal cells, phospholipid biosynthesis inhibition screen; at 10 µM
[11] = growth inhibition, single agent or in combination, cell-based, chromothripsis tumors, cisplatin or BGB combos (AID 1671449; in the data active = inhibition above about 80%;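 also: cells exposed for 96 hours; 0% = vehicle DMSO and 100% = killing by high DMSO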); conditions: LFS_MB_P medulloblastoma cells
[12] = growth inhibition, single agent and combos, cell-based, chromothripsis tumors, cisplatin or BGB combos (AID 1671450; in the data active = inhibition above about 80%;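 also: cells exposed to compound for four days; 0% = vehicle DMSO and 100% = cell killing by high DMSO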); conditions: HDN33 neuroblastoma cells, stronger effect = higher value
[13] = growth inhibition, single agents and combos, ICB984, cell-based, cisplatin or BGB combos, synergistic combos for chromothripsis tumors (AID 1671451; call rule not given here;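 also: cells exposed for 96 hours before readout; 0% = vehicle DMSO and 100% = killing by high DMSO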); conditions: ICB984 medulloblastoma cells, drug combinations, stronger effect = higher value
[14] = growth inhibition, single agents and combos, LFS_MB_1R, cell-based, cisplatin or BGB combos, synergistic combos for chromothripsis tumors (AID 1671452; in the data active = inhibition above about 80%;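 also: cells exposed for 96 hours before readout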); conditions: LFS_MB_1R medulloblastoma cells, stronger effect = higher value
[15] = growth inhibition, single agents and combos, HTB85, cell-based, BGB or cisplatin IC20 combos, synergistic combos for chromothripsis tumors (AID 1671453; in the data active = inhibition above about 80%;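 also: cells exposed for 96 hours before readout; 0% = vehicle DMSO and 100% = high DMSO killing control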); conditions: HTB85 osteosarcoma cells, drug combinations, stronger effect = higher value
[16] = growth inhibition, single agents and combos, CRL2098, cell-based, BGB or cisplatin IC20 combos, synergistic combos for chromothripsis tumors (AID 1671454; in the data active = inhibition above about 80%;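 also: cells exposed for 96 h before readout; 0% = vehicle DMSO and 100% = killing by high DMSO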); conditions: CRL2098 osteosarcoma cells, drug combinations, stronger effect = higher value
[17] = growth inhibition, single agents and combos, HD-MB03, cell-based, BGB or cisplatin IC20 combos, synergistic combos for chromothripsis tumors (AID 1671455; in the data active = inhibition above about 83%;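 also: 0% = vehicle DMSO and 100% = high DMSO as cytotoxic control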); conditions: HD-MB03 medulloblastoma cells, stronger effect = higher value
[18] = stronger effect = lower value, cell number ratio, induced over uninduced
[19] = measured here: relative caspase fold change +Dox/-Dox
[20] = measured here: total cells with miR-34 induction, stronger effect = lower value
[21] = measured here: total cells without miR-34 induction
[22] = MELAS cybrid survival, CellTiter-Glo 48 h, stronger effect = higher value
[23] = Rieske KO mouse fibroblast survival, CellTiter-Glo 72 h
[24] = measured here: combination with BGB IC40, at 0.05 µM

Mitogen-activated protein kinase 7 (Homo sapiens), sequence (Q13164 whole entry, looked up, the tested form may be a part): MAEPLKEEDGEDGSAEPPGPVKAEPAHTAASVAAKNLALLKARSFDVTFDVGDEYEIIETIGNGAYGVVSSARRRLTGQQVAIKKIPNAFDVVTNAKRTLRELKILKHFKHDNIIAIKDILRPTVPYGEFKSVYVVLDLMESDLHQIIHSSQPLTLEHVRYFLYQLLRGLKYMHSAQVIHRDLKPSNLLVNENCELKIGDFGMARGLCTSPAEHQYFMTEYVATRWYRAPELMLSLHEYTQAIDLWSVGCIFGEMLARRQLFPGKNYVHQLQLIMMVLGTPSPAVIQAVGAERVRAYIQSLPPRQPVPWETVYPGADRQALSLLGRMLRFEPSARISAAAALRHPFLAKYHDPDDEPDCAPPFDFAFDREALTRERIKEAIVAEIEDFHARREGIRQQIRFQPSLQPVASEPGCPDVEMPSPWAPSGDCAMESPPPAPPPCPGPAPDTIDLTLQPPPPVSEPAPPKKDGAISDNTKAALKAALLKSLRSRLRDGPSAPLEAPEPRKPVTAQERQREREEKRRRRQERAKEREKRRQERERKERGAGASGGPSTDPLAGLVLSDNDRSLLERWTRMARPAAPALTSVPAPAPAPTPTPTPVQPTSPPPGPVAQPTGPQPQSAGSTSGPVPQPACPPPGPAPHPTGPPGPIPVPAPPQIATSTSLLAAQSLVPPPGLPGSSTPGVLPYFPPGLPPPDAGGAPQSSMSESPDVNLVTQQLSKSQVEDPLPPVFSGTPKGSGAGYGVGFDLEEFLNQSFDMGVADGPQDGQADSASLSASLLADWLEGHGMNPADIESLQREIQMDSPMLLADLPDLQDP
NAD(+) hydrolase SARM1 (Homo sapiens), sequence (Q6SZW1 whole entry, looked up, the tested form may be a part): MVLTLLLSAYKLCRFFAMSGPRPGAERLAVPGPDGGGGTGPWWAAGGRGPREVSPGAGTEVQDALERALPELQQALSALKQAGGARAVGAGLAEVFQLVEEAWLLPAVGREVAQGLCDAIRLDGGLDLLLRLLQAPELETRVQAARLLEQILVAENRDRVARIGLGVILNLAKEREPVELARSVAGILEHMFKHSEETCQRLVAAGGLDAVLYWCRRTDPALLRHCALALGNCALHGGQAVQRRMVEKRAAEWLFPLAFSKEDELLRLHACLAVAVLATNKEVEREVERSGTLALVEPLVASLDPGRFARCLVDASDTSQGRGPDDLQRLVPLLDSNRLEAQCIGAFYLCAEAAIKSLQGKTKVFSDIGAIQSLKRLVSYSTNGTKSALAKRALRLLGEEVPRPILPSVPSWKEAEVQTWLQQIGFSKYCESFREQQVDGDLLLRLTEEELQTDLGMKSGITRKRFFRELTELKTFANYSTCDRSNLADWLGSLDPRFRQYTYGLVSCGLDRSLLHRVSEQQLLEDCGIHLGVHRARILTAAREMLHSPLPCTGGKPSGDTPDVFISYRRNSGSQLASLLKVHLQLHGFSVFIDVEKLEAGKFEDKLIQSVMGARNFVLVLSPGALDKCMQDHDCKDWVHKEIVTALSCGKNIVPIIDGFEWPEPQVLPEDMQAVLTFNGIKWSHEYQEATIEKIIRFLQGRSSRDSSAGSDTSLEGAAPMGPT

Question: Which outcome [1] does the source give for `CCCc1cc(C(N)=S)ccn1` here?
Answer: inactive

Question: And the outcome [2]?
Answer: inactive

Question: And the outcome [3]?
Answer: inactive

Question: And the outcome [4]?
Answer: inactive

Question: And the fold change [5, 18]?
Answer: 0.877 (inactive) and 0.879 (inactive)

Question: What about the fold change [5, 19] of the same compound?
Answer: 0.726 and 1.06

Question: And the cell count [5, 20]?
Answer: 7890 and 9370

Question: What about the cell count [5, 21] of the same compound?
Answer: 8990 and 10700

Question: What about the z-score [6, 22] of the same compound?
Answer: -0.334 (inactive) and 1.02 (inactive) and 0.566 (inactive)

Question: And the z-score [6, 23]?
Answer: -0.0512 and 0.419 and 0.177

Question: What about the remaining NAD [7] of the same compound?
Answer: 10 nM (inactive)

Question: What about the luciferase signal [8] of the same compound?
Answer: 96 AU (inactive)

Question: And the z-score [9]?
Answer: 0.335 (inactive)

Question: What does the source list for `CCCN[C@H]1CCc2nc(N)sc2C1`?
Answer: outcome [1]: inactive; outcome [2]: inactive; outcome [3]: inactive; outcome [4]: inactive; fold change [5, 18]: 0.926 (inactive) and 0.917 (inactive); fold change [5, 19]: 0.996 and 1.3; cell count [5, 20]: 7940 and 9730; cell count [5, 21]: 8570 and 10600; outcome [10]: inactive; z-score [6, 22]: 0.752 (inactive) and 0.407 (inactive); z-score [6, 23]: 0.13 and -0.361; z-score [9]: 0.97 (inactive)

Question: With `CN(C)c1ccc(C(=C2C=CC(=[N+](C)C)C=C2)c2ccc(N(C)C)cc2)cc1` as the compound, how does the AC50 [1] read?
Answer: 0.833 µM (active)

Question: What about the AC50 [2] of the same compound?
Answer: 0.372 µM (active)

Question: What about the AC50 [3] of the same compound?
Answer: 1.86 µM (active)

Question: And the IC50 [4]?
Answer: 2.63 µM (active)

Question: What about the fold change [5, 18] of the same compound?
Answer: 0.999 (inactive) and 0.737 (inactive)

Question: What about the fold change [5, 19] of the same compound?
Answer: 0.9 and 1.26

Question: What about the cell count [5, 20] of the same compound?
Answer: 1530 and 788

Question: And the cell count [5, 21]?
Answer: 1530 and 1070

Question: What about the z-score [6, 22] of the same compound?
Answer: 3.09 (active)

Question: What about the z-score [6, 23] of the same compound?
Answer: -2.82

Question: And the remaining NAD [7]?
Answer: 10 nM (inactive)

Question: And the luciferase signal [8]?
Answer: 104 AU (inactive)

Question: And the inhibition ([11]; at 0.5 µM, stronger effect = higher value)?
Answer: -1.03% (inactive)

Question: What about the inhibition ([11]; measured here: combination with BGB IC20, at 0.005 µM) of the same compound?
Answer: -15.3%

Question: And the inhibition ([11]; measured here: combination with BGB IC40, at 0.005 µM)?
Answer: -20.2%

Question: And the inhibition [11, 24]?
Answer: -19.9%

Question: And the inhibition ([11]; measured here: combination with cisplatin, at 0.5 µM, stronger effect = higher value)?
Answer: -17.8%

Question: What about the inhibition ([11]; measured here: combination with cisplatin, at 5 µM, stronger effect = higher value) of the same compound?
Answer: 112%

Question: And the inhibition ([12]; BGB combo, at 5 µM)?
Answer: 99.3%

Question: And the inhibition ([12]; at 0.5 µM)?
Answer: 99.6% (active)

Question: What about the inhibition ([12]; cisplatin combo, at 5 µM) of the same compound?
Answer: 99.6%

Question: What about the inhibition ([12]; measured here: with BGB IC20 combination, at 0.5 µM) of the same compound?
Answer: 99.7%

Question: And the inhibition ([12]; measured here: with cisplatin IC20 combination, at 0.5 µM)?
Answer: 99.6%

Question: And the inhibition ([12]; single agent, at 5 µM)?
Answer: 99.7%

Question: And the inhibition ([13]; BGB IC20 combo, at 0.005 µM)?
Answer: 79.3%

Question: And the inhibition ([13]; BGB IC40 combo, at 0.005 µM)?
Answer: 87.3%

Question: And the inhibition ([13]; BGB IC40 combo, at 0.05 µM)?
Answer: 98.5%

Question: What about the inhibition ([13]; at 0.5 µM) of the same compound?
Answer: -35.3% (inactive)

Question: And the inhibition ([13]; cisplatin combo, at 0.05 µM)?
Answer: 98.5%

Question: What about the inhibition ([13]; cisplatin combo, at 0.5 µM) of the same compound?
Answer: -53%

Question: And the inhibition ([13]; cisplatin combo, at 5 µM)?
Answer: -16%

Question: And the inhibition ([13]; measured here: 5 uM single agent, at 5 µM)?
Answer: 6.83%

Question: And the inhibition ([14]; at 0.5 µM)?
Answer: 80.9% (active)

Question: And the inhibition [14, 24]?
Answer: -11%

Question: And the inhibition ([14]; measured here: combination with cisplatin, at 0.5 µM)?
Answer: 82.3%

Question: What about the inhibition ([14]; measured here: combination with cisplatin, at 5 µM) of the same compound?
Answer: 104%

Question: What about the inhibition ([15]; at 0.5 µM) of the same compound?
Answer: 88.8% (active)

Question: And the inhibition ([15]; measured here: with BGB IC20, at 0.5 µM)?
Answer: 84.9%

Question: And the inhibition ([15]; measured here: with BGB IC20, at 5 µM)?
Answer: 94%

Question: And the inhibition ([15]; measured here: with cisplatin IC20, at 0.5 µM)?
Answer: 92.7%

Question: And the inhibition ([15]; measured here: with cisplatin IC20, at 5 µM)?
Answer: 97.1%

Question: What about the inhibition ([15]; single agent, at 5 µM) of the same compound?
Answer: 96.8%

Question: And the inhibition ([16]; at 0.5 µM)?
Answer: 75.8% (inactive)

Question: What about the inhibition ([16]; measured here: combination with BGB at IC20, at 0.5 µM) of the same compound?
Answer: 79.9%

Question: What about the inhibition ([16]; measured here: combination with cisplatin at IC20, at 0.5 µM) of the same compound?
Answer: 70.6%

Question: And the inhibition ([17]; at 0.5 µM)?
Answer: 59.5% (inactive)

Question: And the inhibition ([17]; measured here: combo with BGB at IC20, at 0.5 µM)?
Answer: 60.7%

Question: And the inhibition ([17]; measured here: combo with cisplatin at IC20, at 0.5 µM)?
Answer: 47%

Question: Which outcome [1] does the source give for `O=c1oc2cc(O)ccc2s1` here?
Answer: inactive

Question: What about the outcome [2] of the same compound?
Answer: inactive

Question: And the outcome [3]?
Answer: inactive

Question: And the outcome [4]?
Answer: inactive

Question: And the fold change [5, 18]?
Answer: 0.941 (inactive)

Question: And the fold change [5, 19]?
Answer: 0.692

Question: What about the cell count [5, 20] of the same compound?
Answer: 8830

Question: What about the cell count [5, 21] of the same compound?
Answer: 9380

Question: And the z-score [6, 22]?
Answer: -0.382 (inactive)

Question: And the z-score [6, 23]?
Answer: 0.46

Question: What about the remaining NAD [7] of the same compound?
Answer: 10 nM (inactive)

Question: What about the luciferase signal [8] of the same compound?
Answer: 56 AU (inactive)

Question: With `O=C(O)CCNC(=O)c1ccc(N=Nc2ccc(O)c(C(=O)O)c2)cc1` as the compound, how does the outcome [1] read?
Answer: inactive

Question: What about the outcome [2] of the same compound?
Answer: inactive

Question: What about the outcome [3] of the same compound?
Answer: inactive

Question: What about the outcome [4] of the same compound?
Answer: inactive

Question: What about the fold change [5, 18] of the same compound?
Answer: 0.971 (inactive) and 0.94 (inactive) and 0.899 (inactive)

Question: What about the fold change [5, 19] of the same compound?
Answer: 0.807 and 0.806 and 1.14

Question: What about the cell count [5, 20] of the same compound?
Answer: 9210 and 7860 and 9290

Question: What about the cell count [5, 21] of the same compound?
Answer: 9490 and 8360 and 10300

Question: And the z-score [6, 22]?
Answer: -1.26 (inactive)

Question: And the z-score [6, 23]?
Answer: -1.16

Question: And the remaining NAD [7]?
Answer: 10 nM (inactive)

Question: What about the z-score [9] of the same compound?
Answer: 1.23 (inactive)
